From PubChem BioAssay AID1159580 (chemical genetic matrix, 2015)
Out of some 5,500 compounds screened, about 2,000 (36%) were called active. Roughly 18% stayed inconclusive and do not appear here. No stated cut-off is given here; in the data, active means normalized growth mostly below about 0.91 (no sharp cut-off); inconclusive means no clear call, values can overlap the other calls; inactive means mostly above about 0.92. This is one part of the list.

Experiment: chemical genetic growth profiling, strain panel (AID 1159580);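 further: tested at 20 µM; growth read once vehicle control cultures reached saturation at 30 °C; 1 = growth at the plate median or of vehicle wells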
Conditions: growth OD

Measured: normalized growth

CO[C@@H]1C[C@@H](C[C@H]2CC[C@H](C)[C@H]([C@@H](C)C(=O)O)O2)O[C@]2(O[C@](C)([C@H]3CC[C@@](C)(C4O[C@@H](C5O[C@@](O)(CO)[C@H](C)C[C@@H]5C)C[C@@H]4C)O3)C[C@H]2C)[C@@H]1C (stereo partly specified)
active: S. cerevisiae deletion strains, locus YBR021W, strain FUR4, stronger effect = lower value 1.19 [resistant] | S. cerevisiae deletion strains, locus YER155C, strain BEM2, stronger effect = lower value 1.08 [resistant] | S. cerevisiae deletion strains, locus YLR039C, strain RIC1, stronger effect = lower value 1.35 [resistant] | S. cerevisiae deletion strains, locus YLR262C, strain YPT6, stronger effect = lower value 1.45 [resistant]
inactive: S. cerevisiae deletion strains, locus YAL013W, strain DEP1, stronger effect = lower value 1.03 | S. cerevisiae deletion strains, locus YBR229C, strain ROT2, stronger effect = lower value 1.04 | S. cerevisiae deletion strains, locus YCL029C, strain bik1, stronger effect = lower value 0.955 | S. cerevisiae deletion strains, locus YDL035C, strain GPR1, stronger effect = lower value 1.03 | S. cerevisiae deletion strains, locus YDL074C, strain BRE1, stronger effect = lower value 1.01 | S. cerevisiae deletion strains, locus YDL101C, strain DUN1, stronger effect = lower value 1.01 | S. cerevisiae deletion strains, locus YDL134C, strain PPH21, stronger effect = lower value 1.01 | S. cerevisiae deletion strains, locus YDL185W, strain tfp1, stronger effect = lower value 0.99 | S. cerevisiae deletion strains, locus YDL192W, strain arf1, stronger effect = lower value 0.961 | S. cerevisiae deletion strains, locus YDR101C, strain arx1, stronger effect = lower value 0.977 | S. cerevisiae deletion strains, locus YDR150W, strain NUM1, stronger effect = lower value 1.04 | S. cerevisiae deletion strains, locus YDR162C, strain NBP2, stronger effect = lower value 1.01 | S. cerevisiae deletion strains, locus YDR318W, strain mcm21, stronger effect = lower value 0.966 | S. cerevisiae deletion strains, locus YDR388W, stronger effect = lower value 0.981 | S. cerevisiae deletion strains, locus YDR502C, strain sam2, stronger effect = lower value 0.99 | S. cerevisiae deletion strains, locus YEL061C, strain CIN8, stronger effect = lower value 1.02 | S. cerevisiae deletion strains, locus YER110C, stronger effect = lower value 1.03 | S. cerevisiae deletion strains, locus YER167W, strain BCK2, stronger effect = lower value 1.02 | S. cerevisiae deletion strains, locus YGL078C, strain dbp3, stronger effect = lower value 0.976 | S. cerevisiae deletion strains, locus YGL086W, strain mad1, stronger effect = lower value 0.97 | S. cerevisiae deletion strains, locus YGL248W, strain PDE1, stronger effect = lower value 1.01 | S. cerevisiae deletion strains, locus YGR078C, strain PAC10, stronger effect = lower value 1.02 | S. cerevisiae deletion strains, locus YGR135W, strain pre9, stronger effect = lower value 0.984 | S. cerevisiae deletion strains, locus YGR229C, strain SMI1, stronger effect = lower value 1.02 | S. cerevisiae deletion strains, locus YGR252W, strain gcn5, stronger effect = lower value 1.06 | S. cerevisiae deletion strains, locus YHR030C, strain SLT2, stronger effect = lower value 1.03 | S. cerevisiae deletion strains, locus YHR079C, strain IRE1 (second series), stronger effect = lower value 0.968 | S. cerevisiae deletion strains, locus YHR094C, strain hxt1, stronger effect = lower value 0.992 | S. cerevisiae deletion strains, locus YHR129C, strain ARP1, stronger effect = lower value 1.06 | S. cerevisiae deletion strains, locus YHR200W, strain rpn10, stronger effect = lower value 0.968 | S. cerevisiae deletion strains, locus YIL066C, strain RNR3, stronger effect = lower value 1.01 | S. cerevisiae deletion strains, locus YIL073C, strain SPO22, stronger effect = lower value 0.984 | S. cerevisiae deletion strains, locus YIL125W, strain kgd1, stronger effect = lower value 0.982 | S. cerevisiae deletion strains, locus YIR030C, strain dcg1, stronger effect = lower value 0.982 | S. cerevisiae deletion strains, locus YJL095W, strain BCK1, stronger effect = lower value 0.997 | S. cerevisiae deletion strains, locus YJL134W, strain LCB3, stronger effect = lower value 1.03 | S. cerevisiae deletion strains, locus YJL168C, strain set2, stronger effect = lower value 0.993 | S. cerevisiae deletion strains, locus YJL187C, strain SWE1 (second series), stronger effect = lower value 1.01 | S. cerevisiae deletion strains, locus YJR043C, strain POL32, stronger effect = lower value 1.02 | S. cerevisiae deletion strains, locus YJR075W, strain HOC1, stronger effect = lower value 1 | S. cerevisiae deletion strains, locus YKL009W, strain mrt4, stronger effect = lower value 0.98 | S. cerevisiae deletion strains, locus YKL068W, stronger effect = lower value 1.01 | S. cerevisiae deletion strains, locus YKL085W, strain MDH1 (second series), stronger effect = lower value 0.978 | S. cerevisiae deletion strains, locus YKL085W, strain MDH1, stronger effect = lower value 0.978 | S. cerevisiae deletion strains, locus YKL190W, strain CNB1, stronger effect = lower value 1.02 | S. cerevisiae deletion strains, locus YKR001C, strain vps1, stronger effect = lower value 1.02 | S. cerevisiae deletion strains, locus YLR058C, strain SHM2, stronger effect = lower value 1.02 | S. cerevisiae deletion strains, locus YLR102C, strain apc9, stronger effect = lower value 0.997 | S. cerevisiae deletion strains, locus YLR268W, strain sec22, stronger effect = lower value 0.929 | S. cerevisiae deletion strains, locus YLR330W, strain CHS5, stronger effect = lower value 1.04 | S. cerevisiae deletion strains, locus YLR342W, strain FKS1 (second series), stronger effect = lower value 1.03 | S. cerevisiae deletion strains, locus YLR371W, strain rom2, stronger effect = lower value 0.999 | S. cerevisiae deletion strains, locus YLR418C, strain cdc73, stronger effect = lower value 1.02 | S. cerevisiae deletion strains, locus YML016C, strain PPZ1, stronger effect = lower value 1.03 | S. cerevisiae deletion strains, locus YML032C, strain rad52, stronger effect = lower value 0.986 | S. cerevisiae deletion strains, locus YML124C, strain tub3, stronger effect = lower value 0.983 | S. cerevisiae deletion strains, locus YMR078C, strain ctf18, stronger effect = lower value 1.03 | S. cerevisiae deletion strains, locus YMR223W, strain ubp8, stronger effect = lower value 0.994 | S. cerevisiae deletion strains, locus YMR263W, strain SAP30, stronger effect = lower value 1.01 | S. cerevisiae deletion strains, locus YMR307W, strain GAS1, stronger effect = lower value 1.17 | S. cerevisiae deletion strains, locus YNL067W, strain RPL9B, stronger effect = lower value 1.01 | S. cerevisiae deletion strains, locus YNL128W, strain TEP1, stronger effect = lower value 1.04 | S. cerevisiae deletion strains, locus YNL153C, strain GIM3, stronger effect = lower value 0.999 | S. cerevisiae deletion strains, locus YNL233W, strain BNI4, stronger effect = lower value 0.996 | S. cerevisiae deletion strains, locus YNL250W, strain rad50, stronger effect = lower value 0.966 | S. cerevisiae deletion strains, locus YNL271C, strain bni1, stronger effect = lower value 1.01 | S. cerevisiae deletion strains, locus YNL298W, strain CLA4, stronger effect = lower value 0.989 | S. cerevisiae deletion strains, locus YNL307C, strain MCK1, stronger effect = lower value 1.01 | S. cerevisiae deletion strains, locus YNL322C, strain KRE1, stronger effect = lower value 1.02 | S. cerevisiae deletion strains, locus YNR052C, strain pop2, stronger effect = lower value 0.976 | S. cerevisiae deletion strains, locus YOL006C, strain TOP1, stronger effect = lower value 0.814 | S. cerevisiae deletion strains, locus YOL012C, strain htz1 1.61 | S. cerevisiae deletion strains, locus YOL147C, strain pex11, stronger effect = lower value 0.989 | S. cerevisiae deletion strains, locus YOR061W, strain CKA2, stronger effect = lower value 1.02 | S. cerevisiae deletion strains, locus YOR069W, strain VPS5, stronger effect = lower value 1.03 | S. cerevisiae deletion strains, locus YOR136W, strain idh2, stronger effect = lower value 0.976 | S. cerevisiae deletion strains, locus YOR144C, strain elg1, stronger effect = lower value 0.988 | S. cerevisiae deletion strains, locus YOR184W, strain ser1, stronger effect = lower value 0.975 | S. cerevisiae deletion strains, locus YOR316C, strain cot1, stronger effect = lower value 0.99 | S. cerevisiae deletion strains, locus YPL055C, strain LGE1, stronger effect = lower value 1.03 | S. cerevisiae deletion strains, locus YPL241C, strain CIN2, stronger effect = lower value 1.04 | S. cerevisiae deletion strains, locus YPR119W, strain clb2, stronger effect = lower value 0.99 | S. cerevisiae deletion strains, locus YPR141C, strain kar3, stronger effect = lower value 0.986 | S. cerevisiae deletion strains, locus YPR163C, strain tif3, stronger effect = lower value 1.01 | S. cerevisiae deletion strains, locus YPR167C, strain met16, stronger effect = lower value 0.977 | S. cerevisiae deletion strains, strain wtn01, stronger effect = lower value 0.969 | S. cerevisiae strains, strain wild type, stronger effect = lower value 1
